Rows were chosen to be rich in hits. Some 3.3% of all compounds tested hit in one or more screens of this group.
UBC13 inh – UBC13 polyubiquitin chain formation inhibitors, primary screen, biochemical, TR-FRET, uHTS; Ubiquitin-conjugating enzyme E2 N (Homo sapiens), P61088; inhibition, % at 20 µM; 330,000 compounds, 0.47% hits; in the data active = inhibition above about 45%, passing the limit was not always enough
Target sequence (P61088 whole entry, looked up): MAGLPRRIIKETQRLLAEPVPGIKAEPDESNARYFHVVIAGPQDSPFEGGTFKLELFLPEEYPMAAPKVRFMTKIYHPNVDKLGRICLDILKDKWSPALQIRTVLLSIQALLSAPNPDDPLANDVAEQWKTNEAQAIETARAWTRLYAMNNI
HGIII-sPLA2 inh – human group III sPLA2 inhibitors, primary screen, biochemical, QFRET, BODIPY PC-A2 liposome substrate; QFRET BODIPY PC-A2 liposome hydrolysis, fluorescence; inhibition, % at 12.2 µM; 370,000 compounds, 0.56% hits;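 active = inhibition above mean plus 3 SD of compounds lying within the high and low control bounds, cut at about 19% in these data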;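 note: 0% = median of test compound wells and 100% = no enzyme DMSO wells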
UBC9 SUMO inh – inhibitors of in vitro SUMOylation cascade, primary screen, biochemical, HTRF, uHTS; SUMO-conjugating enzyme UBC9 (Homo sapiens), P63279; HTRF SUMOylation assay, SAE1/SAE2 + UBC9; inhibition, % at 35 µM; 290,000 compounds, 0.36% hits; AID 2006, 2009; in the data active = inhibition above about 50%, passing the limit was not always enough
Target sequence (P63279 whole entry, looked up): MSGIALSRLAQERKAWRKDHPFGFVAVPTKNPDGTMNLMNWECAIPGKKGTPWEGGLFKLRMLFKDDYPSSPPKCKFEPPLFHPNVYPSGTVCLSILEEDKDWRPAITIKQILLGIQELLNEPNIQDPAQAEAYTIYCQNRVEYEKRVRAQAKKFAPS
GRIN3A LBD mod – binders of NR3A ligand-binding domain, primary screen, biophysical, differential scanning fluorimetry, uHTS. NR3A LBD differential scanning fluorimetry, Tm shift; 0% = protein alone, 100% = glycine-bound protein. 340,000 compounds, 2.5% hits. Tm shift relative to glycine control, % at 25 µM;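 active = melting temperature shift of at least 10% of the positive control shift, at one fixed dose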
The depositor's hits bear a star; nt = no result given.

SMILES | UBC13 inh | HGIII-sPLA2 inh | UBC9 SUMO inh | GRIN3A LBD mod
C=CCC(CC(O)COCCC)C(=O)NNC(=S)Nc1ccccc1 (configuration not stated) | -6 | 14 | -9 | 10*
Nc1c(N=Nc2ccccc2F)c(=O)[nH]n1-c1ccccc1 | -38 | 14 | -9 | 12*
Cc1cccc(Oc2cc(NC(=O)Cn3cnc([N+](=O)[O-])n3)cc([N+](=O)[O-])c2)c1 | nt | -19 | -19 | 27*
CCN(CC(=O)NC1CCCC1)S(=O)(=O)c1ccc(C)cc1 | 4 | 3 | 3 | 0
Cc1cccc(NC(=O)CCS(=O)(=O)c2ccccc2)c1C | nt | 12 | nt | nt
O=S1(=O)c2ccc(N3CCN(Cc4ccccc4F)CC3)cc2Oc2ccccc2CN1Cc1cn(Cc2cccc(F)c2)nn1 | nt | -11 | nt | nt
CCCNC(=O)N1[C@@H](CO)[C@H](c2ccc(C3=CCCC3)cc2)[C@@H]1CN(CC)S(=O)(=O)c1ccccc1[N+](=O)[O-] | nt | -18 | nt | nt
CCC1(c2ccc(F)cc2)NC(=O)N(CC(=O)Nc2ccc(-c3nc4ccc(C)cc4s3)cc2)C1=O (configuration not stated) | -12 | -6 | -4 | 11*
N#Cc1ccc(OC[C@@H](O)CN2CCC(C(O)(c3ccccc3)c3ccccc3)CC2)cc1 | nt | -13 | nt | nt
C=CCN(C(=O)[C@@H](C)[C@@H](O)c1ccc(C(C)=O)cc1)c1ccccc1 | nt | 5 | nt | nt
COc1ccc(-n2c(SCc3cccc4ccccc34)nnc2-c2ccccc2)cc1 | nt | -5 | nt | nt
CC(=O)Nc1ccc(Nc2cc(C(C)C)nc3c(-c4ccccc4)c(C)nn23)cc1 | 21 | 9 | -2 | 17*
CCCc1ccc(-c2cc(NC(=O)CSc3n[nH]c(N)n3)n(-c3ccccc3)n2)cc1 | -8 | -30 | -15 | 18*
C#CCNC(=O)C[C@H]1C(=O)N(Cc2ccc(OC)cc2)C2=CCCCC[C@@]21C(=O)OC | nt | -3 | nt | nt
COC(=O)C1=C(C)OC(N)=C(C#N)C1c1cccnc1 (configuration not stated) | -11 | 0 | 4 | 1
C[C@H](O)[C@@H]1CN2CCc3c([nH]c4c(-c5ccccc5)cccc34)[C@@H]2C[C@@H]1N(C)C(=O)c1ccco1 | nt | 2 | nt | nt
O=C(O)c1cc(NN=Nc2cccc(S(=O)(=O)O)c2)cc([N+](=O)[O-])c1 | -3 | -6 | 15 | 10*
CC(C)c1c(C(=O)N/N=C/c2ccc(Cl)cc2Cl)nnn1-c1nonc1N | 5 | -4 | -26 | 7
Cc1cc(N/N=C/c2ccc(O)cc2)c2cccc(C)c2n1 | 2 | -9 | 1 | 12*
Cc1cc(C(C)(C)C)ccc1OCCCCN1CCCC1 | 7 | -11 | 2 | -7
CCOC(=O)c1sc(NC(=O)Nc2ccc(F)cc2)nc1C | 11 | 3 | -8 | 0
COC(=O)[C@@]12CCCCC3=C1N(CCC3)C(=O)[C@H]2CC(=O)NCCCN1CCCC1=O | nt | -1 | nt | nt
COCCCN1C(=O)[C@H](CC(=O)NCCCN2CCCC2=O)[C@]2(C(=O)OC)CCCCC=C12 | nt | 5 | nt | nt
COc1ccc(S[C@]2(C(=O)N3CCN(c4ncccn4)CC3)CC(=O)N(S(=O)(=O)c3ccc(F)cc3)[C@@H]2c2ccc(OC)cc2)cc1 | nt | -7 | nt | nt
CCOC(=O)C1=C(C)OC2(O)c3ccccc3C(=O)C12O (configuration not stated) | -37 | 13 | 94* | 1
SMILES | UBC13 inh | HGIII-sPLA2 inh | UBC9 SUMO inh | GRIN3A LBD mod
C/C(C=NNC(=O)c1cc(-c2ccc(Cl)cc2)n[nH]1)=C\c1ccccc1 | nt | 5 | nt | nt
N#Cc1c(Cl)nc(-c2ccncc2)nc1-c1ccccc1 | -3 | 1 | 2 | 11*
Nn1c(SCC(=O)NC2CCCCC2)nnc1-c1cc(-c2ccccc2)n[nH]1 | nt | -2 | nt | nt
CC(=O)c1cccc(NC(=O)Nc2ccc3c(c2)CCC3)c1 | 7 | -2 | -3 | 22*
Fc1ccc(CCNC(=S)Nc2ccc(F)cc2)cc1 | -8 | 16 | -3 | 19*
C=CC(C)(C)c1c(O)c(CC=C(C)C)c(O)c2c(=O)c3ccc(O)c(O)c3oc12 | -20 | nt | nt | 33*
COc1cccc(NC(=O)C2CCCN2C(=O)NCc2ccccc2OC)c1 (configuration not stated) | nt | 2 | nt | nt
C#CCNC(=O)c1cnn(-c2ccccc2)c1N | nt | 3 | nt | nt
COc1ccc(-c2ccoc2)cc1[C@H]1[C@H]2C=CC[C@@H](C)[C@@H]2C(=O)N1Cc1ccccc1 | -8 | -28 | 4 | 14*
O=C(O)/C=C/c1ccc(O)c(O)c1 | 8 | 4 | -22 | 2
CCOc1cc(/C=C2/C(=O)ON=C2C)ccc1OCc1ccccc1 | -11 | 5 | 27 | 26*
COc1cc(C(=O)NC(C)c2ccc(S(N)(=O)=O)cc2)ccc1OCC(=O)N1CCOCC1 (configuration not stated) | 6 | -2 | 5 | 11*
CCCCCn1c(NC(=O)c2ccco2)c(S(=O)(=O)c2ccc(C)cc2)c2nc3ccccc3nc21 | -36 | -11 | nt | 15*
COc1cc2c(cc1NC(=O)CSc1nnc(-c3cccnc3)n1-c1ccc(Br)cc1)oc1ccccc12 | nt | 1 | nt | nt
O=C(Cc1ccc(Cl)cc1)Nc1ccc(-c2nnc(-c3ccco3)o2)cc1 | -5 | -7 | 10 | 13*
CCOC(=O)c1cnc2ccc(OCC)cc2c1NCc1cccnc1 | -12 | 3 | 25 | -8
CCCCC1CCC(C(=O)Nc2ccc(S(=O)(=O)Nc3nccs3)cc2)CC1 (configuration not stated) | -42 | nt | -1 | 15*
CCCCCCn1c(O)c(/C=C2\C=NN=C2c2ccccc2)sc1=S | -10 | 8 | -21 | 35*
O=C(CSc1nnc(CNC(=O)c2c(F)cccc2F)o1)NCc1ccc2c(c1)OCO2 | nt | -3 | nt | nt
c1ccc2c(c1)CC1(CCCC1)n1nnnc1-2 | 11 | 1 | -11 | 0
COc1ccccc1N=C1SC(C(=O)Nc2cccc(Cl)c2Cl)C(N)=C1C(N)=O (configuration not stated) | -2 | 4 | 10 | 0
Cc1ccc(-c2nc3ccccc3c(=O)n2CCCN2CCOCC2)cc1 | -6 | 0 | 10 | -1
O=C(N/N=C/c1ccc(OCc2ccccc2)cc1)c1ccco1 | -4 | -2 | 12 | 13*
COCc1cc(=O)n2[nH]c(-c3ccsc3-n3c(C)ccc3C)cc2n1 | 14 | -26 | 48 | -1
O=C(NCCN1CCOCC1)c1ccncc1 | -1 | 6 | 1 | 1
SMILES | UBC13 inh | HGIII-sPLA2 inh | UBC9 SUMO inh | GRIN3A LBD mod
C=CCN(C(=O)CCC(=O)Nc1cc(C)on1)C(C(=O)NC(C)(C)C)c1cccc(OC)c1OC (configuration not stated) | -6 | 2 | 12 | 401*
O=[N+]([O-])c1ccc(NC(=S)NCCc2ccc(Cl)cc2)cc1 | 7 | -37 | 1 | 31*
O=C1N2Cc3ccccc3C2CS(=O)(=O)N1CCc1ccccc1 (configuration not stated) | nt | 2 | nt | nt
O[C@H](COc1cccc(Br)c1)CN1CCC(C(O)(c2ccccc2)c2ccccc2)CC1 | nt | -13 | nt | nt
COc1ccc(NC(=O)c2cnn(-c3ccccc3)c2C)c(OC)c1 | -6 | 11 | 17 | -3
O=C(O)c1ccc(/C=C2/SC(=S)N(Cc3ccccc3)C2=O)cc1 | nt | 12 | 26 | 20*
CCn1c(/C=C/c2ccccc2C)nc2ccccc2c1=O | -7 | 6 | 4 | 0
